Compounds without any hit were thinned out: in the full panel of roughly 79,000, 15% have a hit. Unmarked numbers belong to inactive results. The source made the active and inactive calls. No stated cut-off is given here; in the data, active means growth inhibition above about 70%; inactive means the rest.
Experiments:
[1] = NCI Yeast Anticancer Drug Screen. Data for the rad50 strain (AID 155);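 further: 0% = growth of vehicle-only cultures of the same strain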; settings: S. cerevisiae rad50 strain growth inhibition; at 50.0 µM; stronger effect = higher value
Outline: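 Genetically altered yeast (DNA repair pathway); compound treatment; growth inhibition vs vehicle ctrl.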

[2] = NCI Yeast Anticancer Drug Screen. Data for the mec2-1 strain (AID 157); settings: S. cerevisiae mec2-1 strain, at 50.0 µM, stronger effect = higher value
Outline: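 Vehicle-treated cultures served as reference for growth inhibition of compound-exposed mec2-1 yeast.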

[3] = NCI Yeast Anticancer Drug Screen. Data for the sgs1 mgt1 strain (AID 161);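 further: 0% = growth of cultures given vehicle only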; settings: S. cerevisiae sgs1 mgt1 strain, at 50.0 µM, stronger effect = higher value
Outline: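 Inhibition of yeast growth, normalised to vehicle-treated controls, is reported for a strain bearing genetic alterations in DNA damage repair.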

[4] = NCI Yeast Anticancer Drug Screen. Data for the cln2 rad14 strain (AID 165);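 further: 0% = growth equal to vehicle treated cultures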; settings: S. cerevisiae cln2 rad14 strain, at 50.0 µM, stronger effect = higher value
Outline: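 Each compound was tested on cln2 rad14 yeast. Inhibition of growth was calculated against vehicle-exposed controls.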

[5] = NCI Yeast Anticancer Drug Screen. Data for the bub3 strain (AID 167); settings: S. cerevisiae bub3 mutant strain, at 50.0 µM, stronger effect = higher value
Outline: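 Yeast carrying a defined mutation is treated with each compound, and growth is compared with that of vehicle-exposed cells to give inhibition.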

[6] = NCI Yeast Anticancer Drug Screen. Data for the mlh1 rad18 strain (AID 175); settings: S. cerevisiae mlh1 rad18 strain growth inhibition; at 50.0 µM; stronger effect = higher value
Outline: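 Vehicle-treated cultures served as the reference for growth inhibition in a yeast strain carrying DNA damage repair alterations exposed to each compound.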

| Compound | growth inhibition [1] | growth inhibition [2] | growth inhibition [3] | growth inhibition [4] | growth inhibition [5] | growth inhibition [6] |
| --- | --- | --- | --- | --- | --- | --- |
| COc1cc2oc3cc(=O)cc4oc(-c5ccccc5)cc(c2c2c1CCC(c1ccccc1)O2)c43 (configuration not stated) | 6.75% | 7.9% | -17.4% | 3.6% | -8.7% | -10.2% |
| CN(C)CC(N)C(=O)O (configuration not stated) | -4.35% | -13.1% | -12.2% | -13.6% | -21.3% | -18.6% |
| Clc1ccccc1-c1nc(-c2ccncc2)no1 | 23.3% | -14.9% | -25% | 34.1% | 57.6% | 34% |
| Cc1cc2c(c(=O)o1)C(C)CC(c1c(O)cc(C)oc1=O)O2 (configuration not stated) | 15.3% | 5.35% | 16.8% | 5.85% | 14.1% | 20.6% |
| COc1cc(NCCCCCNC(C)C)c2ncccc2c1 | 48.9% | 20.2% | 35.3% | 27.9% | 35.6% | 54% |
| CCCCc1c2c(nc3c1CCCC3=O)CCCC2 | 8.7% | 8.45% | 27.4% | 15.8% | 37.9% | -0.8% |
| CCc1nc2c(N)ncnc2o1 | -1.45% | -1.5% | -3.3% | -37.3% | -19.8% | 11.4% |
| CCOc1ccc(N=Nc2c(O)n(-c3ccc(Br)cc3)c(=S)n(-c3ccc(OC)cc3)c2=O)cc1 | 28.8% | -8.7% | -9.1% | -24.4% | 1.35% | 2.3% |
| Cc1c(C)c(C)c2cc3c(C)c(C)c(C)c(C)c3cc2c1C | -4.55% | -1.9% | -8.5% | -2.35% | 6.45% | -11.6% |
| COc1cc(NCCCCCNC(C)C)c2nccc(C)c2c1 | 42.2% | 43.1% | 56.6% | 28.6% | 27.9% | 50.5% |
| CC(C)S(=O)(=O)C(C)C | 5.1% | 0.35% | -8.65% | 11.7% | -13.6% | -5.85% |
| Cc1cc(C)c(C#N)c(SC(C(=O)NC(C)(C)C)c2ccccc2)n1 (configuration not stated) | 2.25% | -16.8% | 8.75% | 18% | -8.15% | -14.3% |
| CC1(C)O[C@H]2Cn3c(c(C#N)c4ccccc43)[C@H]2O1 | 11.2% | -38.4% | 15.8% | -11.1% | 42.1% | -21.2% |
| CCCc1nc(NC#N)nc(C(=O)NC23CC4CC(CC(C4)C2)C3)c1C | -8.2% | -13.2% | 7.4% | 8.4% | -7.2% | -9.35% |
| COC(=O)c1ccccc1Cl | -11.2% | 4% | 9.05% | -14.3% | 6.65% | 26.1% |
| O=[N+]([O-])c1ccc(NC2CCCCC2)nc1 | 14% | -9.85% | 13.9% | 7.65% | 42.6% | -1.55% |
| COC(=O)c1ccccc1NC(=O)Nc1ccccc1 | 3.1% | 9.35% | 3.25% | -14.9% | 4.25% | 8.35% |
| O=C(Cc1ccccc1)Nc1cccc2ccccc12 | 6.15% | 1.7% | 0.8% | 1% | 22.9% | 0.9% |
| CCOc1ccc(CC(=O)Nc2cc([N+](=O)[O-])ccc2NCCN(CC)CC)cc1 | -18.2% | -10.4% | -8.6% | -53.8% | 0.2% | -3.85% |

| Compound | growth inhibition [1] | growth inhibition [2] | growth inhibition [3] | growth inhibition [4] | growth inhibition [5] | growth inhibition [6] |
| --- | --- | --- | --- | --- | --- | --- |
| CC(=O)C(C(=O)C(=O)Nc1cc(Cl)c(Cl)cc1Cl)c1csc(N)n1 (configuration not stated) | -14.7% | -9.2% | -1.85% | 7% | -2.5% | -10.6% |
| CC(=O)Nc1ccc(NC(=O)c2ccccc2Cl)cc1 | -0.45% | -9.15% | 4.7% | -6.6% | 10.9% | -33.1% |
| CN(C)CCN1CCCN(C)CC1 | -14.9% | -13.8% | -4.25% | -17.2% | -25.3% | 5.4% |
| CCOC(=O)C12CCCC1(O)N(NC(=O)OC(C)(C)C)C(C)=C2C(=O)OC (configuration not stated) | -7.85% | 15.1% | -2.6% | -43.2% | 0.35% | -7.5% |
| COCC(=O)c1ccccc1-c1ccccc1 | 13.6% | -2.65% | 3.15% | -4.1% | -11.2% | 0.85% |
| CCOC(=O)C(C(=O)c1cccnc1)C(C(=O)OCC)C(=O)c1cccnc1 (configuration not stated) | 5.1% | 20.9% | 6% | 20.4% | 12.1% | 5.55% |
| CC(C(=O)C(=O)Nc1ccc(Cl)cc1)C(=O)c1ccc(Cl)cc1 (configuration not stated) | 1.25% | -7.15% | -2.85% | -14.9% | 5.15% | -17.3% |
| c1ccc2c3c(ccc2c1)Oc1ccc2ccccc2c1C3 | -8.55% | -1.45% | -7.2% | -47.4% | -7.35% | 1% |
| Cc1ccc(N=Nc2c(C)nn(-c3ccccc3)c2C)c(Br)c1 | 26.6% | 10.8% | 47.5% | 4.1% | 18.9% | 38.6% |
| O=C1c2ccccc2C(=O)C2C1C1C(=O)c3ccccc3C(=O)C21 (configuration not stated) | -14.6% | -1.5% | 2.45% | -20.2% | -8.6% | 24.6% |
| CSc1ccc(C(=O)c2ccc(SC)cc2)cc1 | 5.65% | 15.8% | 16.2% | -12.8% | -4.25% | -17.2% |
| CN1C(=O)/C(=C2\SC(=O)N(CN3CCCCC3)C2=O)c2cc(Br)ccc21 | -10.6% | -1.2% | -11.2% | 10.2% | -2.45% | 18.1% |
| COP(=O)(CC(=O)C1OC(C)(C)OC1C(O)COCc1ccccc1)OC (configuration not stated) | -21.3% | 22.9% | 22.9% | 14.3% | 14.6% | 5.85% |
| CCn1c(C)nc([N+](=O)[O-])c1Sc1ncc[nH]1 | -7.8% | 0.7% | -11.4% | 27.8% | 10.2% | -3.35% |
| COc1cc2c(c3c1c(=O)c1ccccc1n3C)C=CC1(CCCCC1)O2 | -12.4% | -19.6% | 91% (active) | 86.5% (active) | 87.5% (active) | -7.4% |
| O=C1c2ccccc2CN1c1ccc(O)cc1 | 5.65% | 1.5% | -14.8% | 20.9% | -1.2% | 16.9% |
| CC1CN(CCCOC(=O)Nc2cccc3ccccc23)CCN1Cc1ccccc1 (configuration not stated) | 81.2% (active) | 94% (active) | 95.8% (active) | 97.7% (active) | 82% (active) | 95.8% (active) |
| COc1ccc(CCNC(=O)Cc2ccc(Cl)cc2)cc1OC | 3.65% | -4.65% | -9.7% | 4.2% | -5.75% | 0.2% |
